High-throughput results deposited in PubChem by National Center for Advancing Translational Sciences (NCATS).
Sampled rows, rich in hits. Any-hit rate of the full collection: about 13%.
MARV entry inh: qHTS for inhibitors of binding or entry into cells for Marburg Virus; AID 540276, 2011; Potency, µM (top dose mostly 37.8 µM), without a hit: top-dose activity change, negative = inhibition, hits mostly inhibitors; Marburg virus pseudotyped entry inhibition, cell reporter; hit rate 1.8% among 300,000; calls by dose curve; tested in HEK293 cells; note: potency is the fitted concentration of half-maximal effect; % is set by controls: 0 for no effect and ±100 for the full control effect
HCV inhibitor: qHTS Assay for Inhibitors of Hepatitis C Virus (HCV); Huh7.5.1 HCVcc-Cre infection, luciferase reporter, 44 h; Potency, µM (top dose mostly 41.8 µM), for the others: at the top dose activity change, negative = inhibition, most hits filed as inhibitors; hit rate 3.4% among 340,000; AID 651820, 2012; active = well fitted inhibition curve with a large enough effect; inconclusive = small, poorly fitted or top-dose-only effect, or another doubt; inactive = no such curve, though single readings can be large or run the other way; note: potency is the fitted concentration of half-maximal effect; % is set by controls: 0 for no effect and ±100 for the full control effect
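HCVcc-Cre virus at an moi near 0.5 was added right after compound to cells cultured 4 h from seeding (1,000 cells/well). Luciferase activity was determined 44 h later, 15 min after substrate addition at RT.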
Lassa entry inh: qHTS for Inhibitors of binding or entry into cells for Lassa Virus. Lassa virus pseudotype entry inhibition, cell reporter. Potency, µM (titrated, usually from 37.9 µM), for the others: top-dose activity change, negative = inhibition, most hits filed as inhibitors. hit rate 1.2% among 300,000. AID 540256, 2011; calls by dose curve; tested in HEK293 cells; note: potency is the fitted concentration of half-maximal effect; % is set by controls: 0 for no effect and ±100 for the full control effect; nearly all actives have a fitted effect of over 50% in size
FMDV inh: High Throughput Screening for Foot and Mouth Disease Virus Antivirals; hit rate 1.2% among 410,000; Potency, µM (series often up to 57.9 µM), for the others: at the highest dose activity change, negative = inhibition, most hits filed as inhibitors; FMDV antiviral cell-based qHTS; calls by dose curve; tested in HEK293T cells; note: read-out not given here; potency is the fitted concentration of half-maximal effect; % is set by controls: 0 for no effect and ±100 for the full control effect; nearly all actives have a fitted effect of over 45% in size
Cycloheximide cs: Cycloheximide Counterscreen for Small Molecule Inhibitors of Shiga Toxin | AID 2314, 2010 | cell reporter, cycloheximide protein synthesis inhibition counterscreen | max response, % | hit rate 12% among 300,000; in the data active = max response mostly above about 13%, no sharp cut-off; inactive = mostly below about 14%; note: read at 38.3 µM for the half of the compounds with a filed dose; 0% is about no effect
Shiga toxin inh: A qHTS for Small Molecule Inhibitors of Shiga Toxin | Vero cells, Shiga toxin protein synthesis inhibition reporter | inhibition, % at 38.7 µM | hit rate 9.2% among 290,000 | AID 2315, 2010; in the data active = inhibition mostly above about 28%, no sharp cut-off; inactive = mostly below about 43%; note: 0% is about no effect
Numbers without * were called inactive; ? = inconclusive; nt = no result shown; ! = not active in a repeat; [ ] = dose if it differs, or a comment.

SMILES	MARV entry inh	HCV inhibitor	Lassa entry inh	FMDV inh	Cycloheximide cs	Shiga toxin inh
Cn1cc(CN2CCCCC2C(=O)Nc2ccc(-n3cccn3)cc2)cn1 (stereo not drawn)	nt	-10.9%	nt	-12.9%	0.8	-8.6
CCC(=O)c1ccc(OCC(=O)NCC2COc3ccccc3O2)cc1 (stereo not drawn)	nt	0.9%	nt	-29.3%	nt	nt
O=C(COC(=O)c1ccco1)NCc1ccc2c(c1)OCO2	nt	6.3%	nt	14.2%	9.9	32.7
COc1cccc(-c2n[nH]c(=S)n2Cc2ccco2)c1OC	16.1%	-0.2%	0.9%	-4.0%	-3.7	-7.9
CCn1nccc1C(=O)Nc1nccs1	1.3%	13.2%	4.6%	-11.1%	4.4	5.3
Oc1ccc(O)cc1	7.94µM*!	nt	?	10.7%	nt	nt
CCCCOC(=O)c1ccc(NC(=O)c2cnc3n(c2=O)CCS3)cc1	?	?	?	?	-5.0	-14.1
Cc1ccc(Cl)cc1N1CCN(C(=O)c2ccc(CN3CCOCC3)cc2)CC1	?	25.1µM*	-29.8%	nt	-6.5	-17.1
CC(=O)S[C@@H]1CC2=CC(=O)CC[C@@]2(C)[C@H]2CC[C@]3(C)[C@H](CC[C@@]34CCC(=O)O4)[C@H]12	17.1%[46.1 µM]	nt	nt	nt	nt	nt
CCCn1c(NC(=O)c2ccccc2)nc2ccccc21	-1.2%	?	-4.2%	22.8%	17.4	31.9
Oc1ccc(N=Cc2ccc(O)c(O)c2)cc1	?	-3.1%	?	-15.7%	10.6	28.9
Cc1ccccc1CN(C)C[C@@H]1OCc2cnnn2CCCC(=O)N([C@H](C)CO)C[C@H]1C	nt	nt	nt	-4.6%	nt	nt
Cc1ccsc1CN(C)C(=O)C1CCC(=O)N(CCc2cccc(F)c2)C1 (stereo not drawn)	nt	13.5%	nt	15.6%	36.4*	52.9*
CC1CSc2ccccc2NC1=S (stereo not drawn)	0.0%	8.1%	7.9%	46.4%	-1.1	-1.3
O=C(Nc1ccc(-c2nc3ccccc3s2)cc1)c1cc(-n2cnnc2)ccc1Cl	?	3.98µM*	?	nt	27.0*	18.9
Cc1cc(C)cc(N2CC(O)=C(c3nc4ccccc4c(=O)[nH]3)C2=N)c1	?	22.4µM*	-17.4%	4.7%	0.6	-3.4
Cc1cc(-c2nc(C)c(C(=O)NNS(=O)(=O)c3ccc(Cl)cc3Cl)s2)no1	1.8%[46.1 µM]	-2.2%	-17.2%[46.1 µM]	10.9%	4.2	13.6
NC(=O)c1ccccc1NC(=O)Nc1cccc(Cl)c1	5.3%	5.4%	?	56.0%	20.9*	44.8*
Cc1cc(Cl)ccc1Oc1nccc(N(C)C)c1C#N	?	?	?	nt	13.9*	21.2
Cc1ccc(Cl)cc1N1CCN(C(=O)CN2C(=O)COc3ccc(S(=O)(=O)N4CCCCCC4)cc32)CC1	7.8%[46.1 µM]	nt	4.1%[46.1 µM]	?	nt	nt
Cc1nc(-c2ccc(C(=O)Nc3cc(S(N)(=O)=O)ccc3C)cc2)cs1	nt	-7.3%	nt	32.8%	13.7*	55.9*
Cc1ccc(-c2noc(CCC(=O)NCC3CCCO3)n2)cc1 (stereo not drawn)	0.9%	7.0%	9.6%	-4.8%	-2.7	1.9
Cn1c(COc2ccc(Br)cc2)nnc1SC1CCc2ccccc2C1=O (stereo not drawn)	?	?	-20.0%	31.6µM*	7.7	3.9
CCCOc1ccc(S(=O)(=O)N2CCOCC2)cc1[N+](=O)[O-]	-1.3%[46.1 µM]	9.2%	?	-7.4%	-8.7	-10.2
COc1cccc(C(=O)N2CCN(CCCc3ccccc3)CC2)c1OC	-17.8%	35.5µM*	?	?	-2.0	-6.4
SMILES	MARV entry inh	HCV inhibitor	Lassa entry inh	FMDV inh	Cycloheximide cs	Shiga toxin inh
O=C(Nc1ccc(-n2cccn2)cc1)C1CCCCN1Cc1cccc2cccnc12 (stereo not drawn)	?	?	-10.0%[46.1 µM]	7.9%	24.3*	11.0
O=[N+]([O-])c1cccnc1Sc1ccccc1Cl	4.5%[46.1 µM]	10.4%	22.4%	-16.5%	nt	nt
C[C@H](NC(=O)c1ccccc1Cl)C(=O)NCCc1ccc(S(N)(=O)=O)cc1	-11.4%[46.1 µM]	4.5%	2.7%	-1.4%	-4.4	-16.3
CCc1cc(=O)oc2cc(C)cc(OCC(=O)NC(Cc3c[nH]c4ccc(O)cc34)C(=O)O)c12 (stereo not drawn)	nt	-0.7%	nt	-18.3%	-1.2	-7.3
COc1cc(Cl)ccc1OCc1cc(C(=O)N(C)Cc2cccc3cnccc23)no1	?	8.91µM*	?	?	61.4*	70.4*
CCC1(C)Cc2c(sc3nc(NN)n(C)c(=O)c23)CO1 (stereo not drawn)	-28.4%	-14.9%	?	-23.4%	-0.5	-9.1
CCCn1c(NC(=O)c2ccc(C)cc2)nc2ccccc21	-26.9%	?	14.7%	8.2%	16.7*	41.8*
COc1ccc(NC(=O)c2cc(-c3ccc(C)o3)nc3ccccc23)c(OC)c1	nt	10µM*	nt	15.4%	nt	nt
Cc1cc(C)cc(OCC(=O)OCc2nnc(-c3ccccc3)o2)c1	nt	9.9%	nt	5.5%	1.1	23.6
O=c1nc(SCc2c(F)cccc2Cl)nc(-c2ccccc2)[nH]1	0.9%[46.1 µM]	20.2%	-9.0%[46.1 µM]	5.4%	-2.3	-13.5
CC1CCCC(C)N1C(=O)c1cc(-c2ccco2)on1 (stereo not drawn)	-5.3%[46.1 µM]	4.3%	18.9%	23.8%	7.7	47.5*
CC(C)(C)c1ccc(NC(=O)CC2(C(F)(F)F)OCCO2)cc1	17.5%	-6.1%	?	nt	32.1*	33.2
O=C(NCCc1cn2ccsc2n1)C1CCCCC1	nt	-0.7%	nt	-7.9%	6.8	-4.5
CC(C)(C)c1ccc(/C=C/C(=O)Nc2ccc3c(c2)OCCO3)cc1	-27.5%	nt	6.51µM*	nt	nt	nt
COc1cc(/C=C2\CC/C(=C\c3cc(OC)c(O)c(OC)c3)C2=O)cc(OC)c1O	?	?	-23.0%	22.4µM*	1.4	-11.0
COC(=O)c1ccccc1NC(=O)C1CCN(C(=O)Cc2ccccc2)CC1	-10.5%	?	-17.8%	-19.1%	-1.4	-11.6
CC(=O)Nc1cccc(NC(=O)c2cccc(Cl)c2)c1	nt	nt	nt	8.0%	nt	nt
COc1cccc(-c2nnc(SCC(=O)N3CCCc4ccccc43)o2)c1	-0.3%[46.1 µM]	-0.5%	-7.0%	-11.2%	10.4	19.4*
Cc1cc(C)c2c(=O)[nH]c(SCC(=O)N3CCOCC3)nc2n1	-19.7%[46.1 µM]	0.4%	-2.1%	-8.6%	-1.9	-2.0
CCOC(=O)c1ccc(-c2ccc(/C=N/NC(=O)CN(c3ccccc3Cl)S(C)(=O)=O)o2)cc1	?	?	-14.3%	?	14.3*	4.6
O=C(O)c1ccc2nc(-c3ccccc3)sc2c1	1.46µM*	0.0%	2.24µM*	2.51µM*	20.2	22.9
CCOC(=O)C(=O)N(CC)C1CCS(=O)(=O)C1 (stereo not drawn)	-18.4%[14.2 µM]	-0.1%	-1.8%	10.1%	8.9*	10.2
Cc1ccc(S(=O)(=O)NCC(=O)N(c2ccccc2)C(C(=O)NCc2ccccc2)c2ccco2)cc1 (stereo not drawn)	20µM*	3.4%	?	0.0%	0.4	-8.3
O=C(NCc1cccs1)c1csc2c1CCCCC2	3.4%	4.2%	3.9%	nt	21.1*	19.2
O=C(c1ccc(CSc2ccc(Cl)cc2)cc1)N1CCCC1	nt	?	nt	11.5%	22.9	61.3*
N/C(=N\OC(=O)Cc1cccs1)c1ccccc1	3.1%	9.8%	28.5%	60.8%	27.9*	59.2*
N#CC1(Nc2ccc(S(N)(=O)=O)cc2)CCCC1	12.9%	27.0%	8.5%	1.8%	nt	nt
COc1cccc(NC(=O)Nc2ccccc2C(N)=O)c1	?	5.4%	10.9%[46.1 µM]	32.0%	27.2*	34.8
